Shiga inhibitor – A qHTS for Small Molecule Inhibitors of Shiga Toxin. AID 2315, 2010. Vero cells, Shiga toxin protein synthesis inhibition reporter. inhibition, % at 38.7 µM. actives 9.2% (n = 290,000); in the data active = inhibition mostly above about 28%, no sharp cut-off; inactive = mostly below about 43%
Tb PYK inh – qHTS of Trypanosoma Brucei Inhibitors; pyruvate kinase (Trypanosoma brucei), Q57TT1; TbPYK enzyme, Kinase-Glo Plus ATP luminescence, 45 min; Potency, µM (highest dose often 76.8 µM), most hits filed as inhibitors; actives 0.12% (n = 410,000); active = well fitted curve in the direction sought with a large enough effect; inconclusive = small, poorly fitted or top-dose-only effect, or another doubt; inactive = no such curve, though single readings can be large; an effect the other way counts as inactive or inconclusive; note: nearly all actives have a fitted effect of over 50% in size
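Readout: single end-point luminescence (Kinase-Glo Plus, 10 min). Reaction conditions were TbPYK/substrate plus 130 uM ADP, 45 min at RT, pH 7.2 TEA buffer. No-enzyme wells served as controls, and data were normalized before concentration-response fitting.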
NS1 inh – qHTS Assay for Inhibitors of Influenza NS1 Protein Function; actives 0.4% (n = 270,000); Potency, µM (doses to about 46.1 µM); AID 2326, 2010; note: actives are rising curves; nearly all actives have a fitted effect of over 50% in size
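A cell-based growth assay was used: compounds that relieve NS1-induced slow growth of budding yeast raise OD600. Assay medium was yeast nitrogen base with ammonium sulphate and -URA supplement, pH 6.0, with 2% galactose.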
SARS PLpro yeast – qHTS of Yeast-based Assay for SARS-CoV PLP | AID 485353, 2010 | S. cerevisiae expressing SARS-CoV PLpro, growth rescue | actives 0.19% (n = 330,000) | Potency, µM (top dose mostly 32.9 µM), most hits filed as activators; note: nearly all actives have a fitted effect of over 55% in size
LmPK inhibitor – qHTS Assay for Inhibitors of Leishmania Mexicana Pyruvate Kinase (LmPK) | Q27686 | purified LmPK, Kinase-Glo ATP luminescence, 1 h | Potency, µM (doses to about 57.5 µM), actives largely listed as inhibitors | actives 0.37% (n = 290,000) | AID 1721, 2009; active = well fitted curve in the direction sought with a large enough effect; inconclusive = small, poorly fitted or top-dose-only effect, or another doubt; inactive = no such curve, though single readings can be large; an effect the other way counts as inactive or inconclusive
Target sequence (Q27686 whole entry, looked up): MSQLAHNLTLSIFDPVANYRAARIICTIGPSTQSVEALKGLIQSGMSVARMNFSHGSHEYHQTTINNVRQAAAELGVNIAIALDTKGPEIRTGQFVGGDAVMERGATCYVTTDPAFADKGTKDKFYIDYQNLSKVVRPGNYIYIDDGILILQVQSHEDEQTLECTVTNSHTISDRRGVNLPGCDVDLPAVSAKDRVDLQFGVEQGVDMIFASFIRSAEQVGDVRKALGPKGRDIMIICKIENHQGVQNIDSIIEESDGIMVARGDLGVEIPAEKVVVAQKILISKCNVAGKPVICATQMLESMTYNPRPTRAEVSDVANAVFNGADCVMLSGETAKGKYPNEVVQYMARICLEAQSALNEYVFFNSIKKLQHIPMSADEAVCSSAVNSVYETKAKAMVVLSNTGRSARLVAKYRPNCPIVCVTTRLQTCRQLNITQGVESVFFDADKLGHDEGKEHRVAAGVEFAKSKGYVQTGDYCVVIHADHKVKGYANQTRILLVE
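Screened at intermediate enzyme activity to detect both inhibitors and activators: LmPK at 0.1 nM, with a 0.5 nM enzyme column as activation reference. PEP 0.5 mM, ADP 0.1 mM; ATP detected by luminescence after 1 h.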
Cycloheximide cs – Cycloheximide Counterscreen for Small Molecule Inhibitors of Shiga Toxin; max response, %; cell reporter, cycloheximide protein synthesis inhibition counterscreen; actives 12% (n = 300,000); in the data active = max response mostly above about 13%, no sharp cut-off; inactive = mostly below about 14%; note: read at 38.3 µM for the half of the compounds with a filed dose
Numbers stand for hits; – = inactive; ? = inconclusive; · = no result shown; [ ] = remark or other dose. The entries come from a sample that favours hits as a whole. Unless noted, calls come from the whole dose curve.

SMILES	Shiga inhibitor	Tb PYK inh	NS1 inh	SARS PLpro yeast	LmPK inhibitor	Cycloheximide cs
O=C(/C=C/Nc1ccc(S(=O)(=O)Nc2ncccn2)cc1)c1cccs1	55	–	–	–	–	25
CC(=O)c1ccc(NC(=O)c2ccn(C(=O)OCC(C)C)n2)cc1	55.8	–	–	–	–	70.7
COCCN(C(=O)c1ccc(OCC(C)C)cc1)c1c(N)n(Cc2ccccc2)c(=O)[nH]c1=O	·	–	·	–	·	·
CCCCSc1nc2c(cc1C#N)CCC2	–	?	–	–	–	12
ClC1=C(Cl)C(Cl)(C2(Cl)C(Cl)=C(Cl)C(Cl)=C2Cl)C(Cl)=C1Cl	–	·	·	·	·	–
CSCC[C@H](NC(=O)CN)C(=O)N[C@@H](CC(=O)O)C(=O)N[C@@H](CO)C(=O)N[C@@H](CC(C)C)C(=O)N[C@@H](C)C(=O)N[C@@H](Cc1ccccc1)C(=O)N[C@@H](CO)C(=O)NCC(=O)NCC(=O)N[C@@H](CC(C)C)C(N)=O	–	·	·	·	·	–
Cc1ccc(CN(Cc2ccco2)C(=O)c2oc3c(C)c(C)ccc3c2C)cc1	·	–	·	·	·	·
CN(Cc1ccon1)Cc1cn[nH]c1-c1ccc(-c2ccccc2)cc1	–	–	–	–	–	30.1
COc1cccc2c1OC(=O)CC2c1ccccc1C (stereo not drawn)	–	·	·	·	·	–
O=C(NC(=S)Nc1ccc(CN2CCOCC2)cc1)c1ccc2c(c1)OCCO2	88	–	–	–	–	31
Cc1ccc(N(CC(=O)NCC2CCCO2)C(=O)CCC(=O)Nc2cc(C)on2)cc1 (stereo not drawn)	–	–	–	–	–	–
CNCc1nc2ccccc2[nH]1	–	–	–	–	–	–
O=C(Nc1ccc(Br)cc1)Nc1ccccc1F	107	–	–	–	?	50
CCCCc1ccc(NC(=O)c2cc3c(=O)n4ccccc4nc3n2C)cc1	·	–	·	·	·	·
CCC(=O)N1CCc2cc(Br)cc(S(=O)(=O)CCC(=O)Nc3cccc(CC)c3)c21	·	–	·	·	·	·
CC1CCN(C(=O)C2CC(c3ccc(F)cc3)=NO2)CC1 (stereo not drawn)	98	–	–	–	–	36
CCN(CC)CCCN1C(=O)C(=O)/C(=C(/O)c2ccc(Cl)cc2)C1c1ccccn1 (stereo not drawn)	–	–	–	–	–	–
O=[N+]([O-])c1cccnc1SCc1c(F)cccc1Cl	–	–	–	–	–	–
Cc1c(Cl)cccc1NC(=O)CSc1cc(-c2ccccc2)ncn1	·	–	·	·	·	·
O=C(COc1ccccc1Cl)Nc1ccc(-c2nc3ccccc3s2)cc1	–	–	·	·	·	38
COc1cccc(C2C(C(=O)c3sc(C)nc3C)=C(O)C(=O)N2CCN(C)C)c1OC (stereo not drawn)	–	·	8.9µM	–	–	–
COc1ccc(NC(=O)N2CCc3ccccc3C2)cc1OC	–	–	–	–	–	–
CCCCOC(=O)n1c(=S)oc2cc(Cl)ccc21	101	–	–	–	–	24
O=C(N/N=C/c1cccc(OC(=O)c2ccco2)c1)c1ccc(F)cc1	26	–	–	–	–	64
COc1ccccc1C1=NOC(C)(c2sc(-c3ccc(Cl)cc3)nc2C)C1 (stereo not drawn)	31.1	–	–	–	–	20.4
SMILES	Shiga inhibitor	Tb PYK inh	NS1 inh	SARS PLpro yeast	LmPK inhibitor	Cycloheximide cs
COc1cc(/C=N/Nc2ccc3ccccc3c2)ccc1OC(=O)c1ccco1	41	–	–	–	–	29
COc1cc(C(=S)N2CCCC2)ccc1OCc1ccc(C)cc1	81	–	–	–	–	69
CC1=C(C#N)C(=O)NC(=O)/C1=C\c1ccc(-c2cc(C)c(C)cc2[N+](=O)[O-])o1	–	–	·	–	–	–
CN(CC(=O)O)Cc1nc2ccccc2[nH]1	–	–	–	–	–	28
CCOC(=O)c1ccc(NC(=S)Nc2ccc(Br)cc2N)cc1	·	–	·	·	·	·
COc1cc(OC)c(NC(=O)n2ncc3cc(Cl)ccc32)cc1Cl	·	–	·	·	·	·
COc1ccc(C(=O)O/N=C(\C)c2nccs2)cc1	–	?	–	–	7.9µM	26
CN(C)c1ccc(/C=N/NC(=O)C(=O)N2CCCCCC2)cc1	–	–	–	–	–	26
CC(C(=O)Nc1ccc2c(c1)OCO2)N(C)CC(=O)Nc1ccc(Cl)cc1 (stereo not drawn)	·	–	·	·	·	·
O=C(NNc1ccccc1)Nc1ccccc1F	87	–	–	–	–	20
Nn1c(-c2ccc(O)cc2)nnc1-c1ccc(O)cc1	–	–	–	–	–	–
CCOc1ccc(C(=S)NC2CCCCC2)cc1	139.4	–	–	–	–	52.4
FC(F)(F)c1cc(Oc2ccccc2Cl)nc(-c2ccccn2)n1	–	–	–	–	–	–
COc1ccc(NS(=O)(=O)c2cccc(C(=O)N/N=C/c3ccc4c(c3)OCCO4)c2)cc1	–	–	–	–	–	–
CN(C(=O)c1cc(-c2ccccc2O)on1)c1ccccc1	·	–	·	·	·	·
COc1ccc(-c2csc(NC(=O)c3ccccc3F)n2)cc1	·	–	–	–	–	14.9
COc1ccc(CCNC(=O)C2=CCN(S(=O)(=O)c3ccc(F)cc3)CC2)cc1OC	–	–	–	–	–	–
COc1ccc(/C=N/NC(=O)c2cc(-c3ccc4c(c3)OCO4)n[nH]2)cc1OC	–	–	–	–	–	29
O=C(NCc1ccco1)C(c1ccccc1)N(Cc1ccccc1)C(=O)Cn1nnc2ccccc21 (stereo not drawn)	–	–	–	–	–	17.6
COc1ccccc1C(=O)Nc1ccc2ccccc2c1	·	–	·	·	·	·
CCOc1ccc(-c2ccc(SCc3ccccn3)nn2)cc1	59.4	–	·	–	–	40.5
CCC(NC(=O)Nc1cccc(C)c1)c1c(-n2cccc2)sc2c1CCN(C)C2 (stereo not drawn)	·	–	·	·	·	·
CCC(Oc1ccccc1)C(=O)Nc1nc2ccccc2[nH]1 (stereo not drawn)	–	–	–	–	–	21
CCN(CC)c1ccc(/C=N/NC(=O)Nc2nonc2N)cc1	65.5	–	–	–	–	56.6
CN(C(=O)c1ccc(NC(=O)C2CCCN(C(=O)OC(C)(C)C)C2)cc1)C1CCCCC1 (stereo not drawn)	·	–	·	–	·	·
SMILES	Shiga inhibitor	Tb PYK inh	NS1 inh	SARS PLpro yeast	LmPK inhibitor	Cycloheximide cs
O=C(CCC1CCCN(C(=O)c2ccc3cc[nH]c3c2)C1)NCc1ccc(F)c(F)c1 (stereo not drawn)	30	–	–	–	–	29
Nc1ccc(S(=O)(=O)c2cc(O)c3ccccc3c2O)cc1	·	11µM	·	·	·	·
CN(C)S(=O)(=O)c1ccc(C(=O)Nc2ccccn2)cc1	–	–	–	–	–	22
CCCCN(CC)C(=O)CCn1c(=O)c2cccn2c2cccnc21	·	–	·	·	·	·
CC(=O)CC(c1ccccc1)S(=O)(=O)c1ccc(C)cc1 (stereo not drawn)	–	–	–	–	–	–
CCOc1ccc(C(=O)/C=C/Nc2ccc(S(=O)(=O)Nc3onc(C)c3C)cc2)cc1	85	–	–	–	–	20
Cc1ccc(-c2cc3nc(C)cc(C)n3n2)cc1	77.7	–	–	–	–	38.3
O=C(NCC1COCCO1)c1ccc2nc(Cc3cccc(Cl)c3)oc2c1 (stereo not drawn)	51.8	–	–	–	–	51.2
c1ccc(CNc2ccc3c(c2)ncn3C2CCCCC2)nc1	46	–	–	–	–	22
C[C@@H](C(=O)Nc1ccc2c(c1)OCCO2)n1nnc2ccccc2c1=O	106.7	–	–	–	–	44.9
